The record followed here is PubChem BioAssay (NCATS).

Where “and” joins values, the source holds several entries; their conditions need not be identical. Equal values may be shown once. Inconclusive results are not listed. Calls of active or inactive are those of the source. Unless noted, calls come from the whole dose curve; as a rule, active = well fitted curve in the direction sought with a large enough effect; inconclusive = small, poorly fitted or top-dose-only effect, or another doubt; inactive = no such curve, though single readings can be large; an effect the other way counts as inactive or inconclusive.

Assay [1] is described as follows: qHTS Assay for Lipid Storage Modulators (AID 1519; calls by dose curve; for activity change, negative = inhibition: % is set by controls: 0 for no effect and ±100 for the full control effect). The note with it: Drosophila S3 cells, BODIPY lipid droplet/cell ratio, laser cytometry, cells loaded with oleic acid; for activity change, negative = inhibition: at 57.5 µM (top of the series). Summed up: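 Cells seeded at 5,000 per well were treated with compounds over a concentration series and loaded with oleic acid (400 uM, as added). Lipid droplet fluorescence (488 nm excitation, 500-530 nm channel) was read by laser-scanning cytometry and normalized to 20 uM Triacsin C.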
A general note: In qHTS, concentration-response curves come from the screen itself.

In assay [2] the target is DNA repair nuclease/redox regulator APEX1 (Homo sapiens) (UniProt P27695). Put plainly: qHTS Validation Assay for Inhibitors of the Human Apurinic/apyrimidinic Endonuclease 1 (APE1) (AID 1705;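 note: TAMRA fluorescence gain over two minutes as APE1 cuts a quenched THF abasic duplex; % is set by controls: 0 for no effect and ±100 for the full control effect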). The settings on record: purified APE1 endonuclease activity, fluorescence, titration; series mostly up to 57.1 µM. Summed up: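 Endonuclease activity of human APE1 is followed as dequenching when the enzyme incises a tetrahydrofuran abasic site in a short duplex labelled 5'-TAMRA/3'-BHQ-2 (50 nM final), after 15 min enzyme–compound preincubation at room temperature.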

Assay [3] is described as follows: Counterscreen for APE1 Inhibitors: Fluorescent Dye Displacement Validation Assay (AID 1707).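 Note: plate controls were ThO with dsDNA and no compound for no effect and ThO without dsDNA for full effect.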 The settings on record: fluorescent dye displacement from DNA; series mostly up to 57.1 µM. Summed up:
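Thiazole Orange (250 nM) bound to 50 nM TAMRA-labelled dsDNA with tetrahydrofuran abasic site; displacement by DNA-binding compounds lowers fluorescence. Buffer 50 mM Tris-HCl pH 7.5, 50 mM NaCl, 2 mM MgCl2, 0.01% Tween-20; endpoint read at 480/540 nm.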
On the technique in general: Counterscreens check selectivity or assay interference.

The nature of assay [4]: qHTS for differential inhibitors of proliferation of Plasmodium falciparum line 7G8 (AID 1815).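 For activity change, negative = inhibition: plate controls were vehicle wells for no effect and reference inhibitor wells for full effect.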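 Note: parasite growth measured after three days of incubation.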 Note: potency is the fitted concentration of half-maximal effect. The note with it: Plasmodium falciparum 7G8 proliferation inhibition; series mostly up to 28.7 µM.
Assay [5] can be described thus: qHTS for differential inhibitors of proliferation of Plasmodium falciparum line GB4 (AID 1816).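 For activity change, negative = inhibition: 0% = vehicle DMSO and -100% = reference inhibitor.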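 Note: parasite growth measured after 72 h incubation.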 Note: potency is the fitted concentration of half-maximal effect. The note with it: Potency: Plasmodium falciparum GB4 proliferation inhibition; series mostly up to 28.7 µM.
Assay [6] is described as follows: qHTS for differential inhibitors of proliferation of Plasmodium falciparum line 3D7 (AID 1876). Note: potency is the fitted concentration of half-maximal effect. The note with it: P. falciparum 3D7 proliferation inhibition; series mostly up to 28.7 µM.
Assay [7] in a line: qHTS for differential inhibitors of proliferation of Plasmodium falciparum line D10 (AID 1877).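 For activity change, negative = inhibition: plate controls were vehicle wells for no effect and reference inhibitor wells for full effect.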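 Note: parasites grown with compound for 72 h before DNA staining.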 Note: potency is the fitted concentration of half-maximal effect. The note with it: series mostly up to 28.7 µM.
A short description of assay [8]: qHTS for differential inhibitors of proliferation of Plasmodium falciparum line Dd2 (AID 1882).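 For activity change, negative = inhibition: plate controls were DMSO vehicle for no effect and 0.29 µM artemisinin for full effect.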 Note: nearly all actives have a fitted effect of over 65% in size. Note: potency is the fitted concentration of half-maximal effect. The settings on record: Potency: Plasmodium falciparum Dd2 proliferation inhibition; series mostly up to 28.7 µM. Summed up: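 Dd2-infected erythrocytes (0.3% parasitemia, 2.5% hematocrit final) incubated with compound 72 h at 37 C, 5% CO2; lysed with saponin/Triton buffer containing SYBR Green I, incubated overnight in the dark, then read by fluorescence (485/535 nm). Normalized to 0.29 uM artemisinin and DMSO.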

Assay [9] can be described thus: qHTS for differential inhibitors of proliferation of Plasmodium falciparum line W2 (AID 1883).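 For activity change, negative = inhibition: 0% = vehicle wells and -100% = control inhibitor wells.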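 Note: parasites grown with compound for 72 h before lysis and staining.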 Note: potency is the fitted concentration of half-maximal effect. The note with it: Potency: Plasmodium falciparum W2 proliferation inhibition; series mostly up to 28.7 µM.
A short description of assay [10]: qHTS for differential inhibitors of proliferation of Plasmodium falciparum line HB3 (AID 1886).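 For activity change, negative = inhibition: plate controls were vehicle for no effect and reference inhibitor for full effect.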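 Note: parasites grown with compound for 72 h before SYBR Green readout.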 Note: potency is the fitted concentration of half-maximal effect. The settings on record: Potency: Plasmodium falciparum HB3 proliferation inhibition; series mostly up to 28.7 µM.
Assay [11] concerns the target Ferritin light chain (Equus caballus) (UniProt P02791). Put plainly: qHTS Validation Assay for Identification of Novel General Anesthetics (AID 2323). Note: % is set by controls: 0 for no effect and ±100 for the full control effect. The settings on record: horse apoferritin, anesthetic-site fluorescent probe displacement; series mostly up to 76.9 µM. Summed up: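 Apoferritin from horse spleen (10 uM) was mixed with 1-aminoanthracene at 50% saturation in PBS, then compounds were added. After 10 min at room temperature, fluorescence was read (ex 380 nm, em 535 nm) and normalized to free-probe and complex controls.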

The target of assay [12] is ATP-dependent DNA helicase Q1 (Homo sapiens) (UniProt P46063). Put plainly: qHTS Validation Assay for Inhibitors of RecQ-Like Dna Helicase 1 (RECQ1) (AID 2353).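 Note: plate controls were DMSO vehicle for no effect and enzyme-free control for full effect.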 The settings on record: recombinant RECQ1 helicase DNA unwinding assay; series mostly up to 25.6 µM. Summed up: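 50 nM RECQ1T1 preincubated 15 min with compound in Tris pH 8.0 buffer with MgCl2, DTT, Tween-20 and 2.5 ug/ml poly(dI-dC); started with 200 nM TAMRA/BHQ-2 forked duplex and 2 mM ATP. Unwinding read as fluorescence (525/598 nm), two reads 2 h apart.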

The target in assay [13] is RecQ-like DNA helicase BLM (Homo sapiens) (UniProt P54132). Put plainly: qHTS Validation Assay for Inhibitors of Bloom's syndrome helicase (BLM) (AID 2364).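 Note: plate controls were DMSO vehicle for no effect and enzyme-free control for full effect.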 The note with it: BLM helicase DNA unwinding, fluorescence, in vitro; series mostly up to 57.1 µM. The method, boiled down:
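50 nM BLM preincubated 15 min at room temperature with compound in pH 8.0 Tris buffer containing 2.5 ug/ml poly(dI-dC); started with 200 nM TAMRA/BHQ-2 forked duplex and 2 mM ATP (final). Unwinding read as TAMRA fluorescence increase, two reads 2 h apart.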

Assay [14] concerns the target Endonuclease 4 (Escherichia coli (strain K12)) (UniProt P0A6C1). Put plainly: Counterscreen for APE1 Inhibitors: qHTS Validation Assay for Inhibitors of Endonuclease IV (AID 1708). Note: % is set by controls: 0 for no effect and ±100 for the full control effect. The settings on record: E. coli endonuclease IV, DNA cleavage fluorescence; series mostly up to 57.1 µM. Summed up: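 E. coli EndoIV at 2 nM final, preincubated 15 min at room temperature with compound, then 50 nM TAMRA/BHQ-2 THF abasic-site duplex added. Buffer: 50 mM Tris-HCl pH 7.5, 50 mM NaCl, 2 mM MgCl2, 1 mM DTT, 0.01% Tween-20. Kinetic fluorescence increase, third minus first read.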

Assay [15] in a line: Cytometric Cell-Based qHTS for Inhibitors of the mTORC1 Signaling Pathway in MEF (Tsc2-/-, p53-/-) Cells (AID 2660).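 Note: percent of cells above a phospho-rpS6 to PI ratio cutoff in each well; plate controls were DMSO for no effect and rapamycin for full effect.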 The settings on record: mTORC1 pathway cytometry; series mostly up to 38.3 µM. The method, boiled down: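 Tsc2-/-, p53-/- MEFs (empty vector) exposed to compound 24 h at 37 C, fixed, stained with Alexa-488 anti-phospho-rpS6 Ser235/236 and propidium iodide. Acumen laser scanning; phospho-S6/PI ratio thresholded against 7.5 nM rapamycin, reported as % positive cells.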

A short description of assay [16]: High Content Imaging Cell-Based qHTS for Inhibitors of the mTORC1 Signaling Pathway in MEF (Tsc2-/-, p53-/-) Cells (AID 2666). The settings on record: series mostly up to 38.3 µM. Summed up: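 Phospho-rpS6 (Ser235/236) immunofluorescence, normalized and scored as % positive cells using rapamycin and DMSO controls, was read in empty-vector Tsc2-/-, p53-/- MEFs after 24 h compound exposure at 37 C; propidium iodide counted cells.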

Assay [17] is described as follows: qHTS Assay for Modulators of Human Peripheral Myelin Protein 22 (PMP22) Expression/Activity (AID 1967; active = well fitted curve in the direction sought with a large enough effect in the signal ratio; the % refers to the signal ratio;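 note: 0% = untreated cells and 100% end not stated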). The settings on record: Cell-based PMP22 reporter, dual-color luciferase ratio, mouse Pmp22 promoter in mouse Schwann cells; series mostly up to 115 µM. Summed up:
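Quantitative HTS in a mouse Schwann cell line expressing dual click beetle luciferases: Pmp22 promoter (green) and control EF-alpha promoter (red). After 24h treatment, corrected green/red signal ratio gave %Activity relative to untreated cells.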

The mark [18] stands for this setting: measured here: cell count channel max response.
Where [19] appears, read: measured here: lipid channel max response.

Chain of DNA repair nuclease/redox regulator APEX1 (Homo sapiens) (P27695 whole entry, looked up): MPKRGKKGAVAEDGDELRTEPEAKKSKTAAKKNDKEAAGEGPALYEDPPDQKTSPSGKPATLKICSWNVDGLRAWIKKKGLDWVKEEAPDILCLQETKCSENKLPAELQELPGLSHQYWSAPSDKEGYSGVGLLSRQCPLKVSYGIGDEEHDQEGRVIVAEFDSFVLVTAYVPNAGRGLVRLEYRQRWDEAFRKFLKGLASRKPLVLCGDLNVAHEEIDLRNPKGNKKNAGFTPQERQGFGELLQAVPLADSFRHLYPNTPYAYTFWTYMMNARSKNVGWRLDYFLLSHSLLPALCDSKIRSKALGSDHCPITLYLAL
Chain of Ferritin light chain (Equus caballus) (P02791 2-175 limits assumed): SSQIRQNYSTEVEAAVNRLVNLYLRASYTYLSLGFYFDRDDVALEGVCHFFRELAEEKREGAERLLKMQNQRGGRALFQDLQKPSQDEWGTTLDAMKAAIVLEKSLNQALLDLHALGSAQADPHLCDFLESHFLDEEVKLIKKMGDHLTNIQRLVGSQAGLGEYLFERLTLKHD
Chain of RecQ-like DNA helicase BLM (Homo sapiens) (P54132 whole entry, looked up): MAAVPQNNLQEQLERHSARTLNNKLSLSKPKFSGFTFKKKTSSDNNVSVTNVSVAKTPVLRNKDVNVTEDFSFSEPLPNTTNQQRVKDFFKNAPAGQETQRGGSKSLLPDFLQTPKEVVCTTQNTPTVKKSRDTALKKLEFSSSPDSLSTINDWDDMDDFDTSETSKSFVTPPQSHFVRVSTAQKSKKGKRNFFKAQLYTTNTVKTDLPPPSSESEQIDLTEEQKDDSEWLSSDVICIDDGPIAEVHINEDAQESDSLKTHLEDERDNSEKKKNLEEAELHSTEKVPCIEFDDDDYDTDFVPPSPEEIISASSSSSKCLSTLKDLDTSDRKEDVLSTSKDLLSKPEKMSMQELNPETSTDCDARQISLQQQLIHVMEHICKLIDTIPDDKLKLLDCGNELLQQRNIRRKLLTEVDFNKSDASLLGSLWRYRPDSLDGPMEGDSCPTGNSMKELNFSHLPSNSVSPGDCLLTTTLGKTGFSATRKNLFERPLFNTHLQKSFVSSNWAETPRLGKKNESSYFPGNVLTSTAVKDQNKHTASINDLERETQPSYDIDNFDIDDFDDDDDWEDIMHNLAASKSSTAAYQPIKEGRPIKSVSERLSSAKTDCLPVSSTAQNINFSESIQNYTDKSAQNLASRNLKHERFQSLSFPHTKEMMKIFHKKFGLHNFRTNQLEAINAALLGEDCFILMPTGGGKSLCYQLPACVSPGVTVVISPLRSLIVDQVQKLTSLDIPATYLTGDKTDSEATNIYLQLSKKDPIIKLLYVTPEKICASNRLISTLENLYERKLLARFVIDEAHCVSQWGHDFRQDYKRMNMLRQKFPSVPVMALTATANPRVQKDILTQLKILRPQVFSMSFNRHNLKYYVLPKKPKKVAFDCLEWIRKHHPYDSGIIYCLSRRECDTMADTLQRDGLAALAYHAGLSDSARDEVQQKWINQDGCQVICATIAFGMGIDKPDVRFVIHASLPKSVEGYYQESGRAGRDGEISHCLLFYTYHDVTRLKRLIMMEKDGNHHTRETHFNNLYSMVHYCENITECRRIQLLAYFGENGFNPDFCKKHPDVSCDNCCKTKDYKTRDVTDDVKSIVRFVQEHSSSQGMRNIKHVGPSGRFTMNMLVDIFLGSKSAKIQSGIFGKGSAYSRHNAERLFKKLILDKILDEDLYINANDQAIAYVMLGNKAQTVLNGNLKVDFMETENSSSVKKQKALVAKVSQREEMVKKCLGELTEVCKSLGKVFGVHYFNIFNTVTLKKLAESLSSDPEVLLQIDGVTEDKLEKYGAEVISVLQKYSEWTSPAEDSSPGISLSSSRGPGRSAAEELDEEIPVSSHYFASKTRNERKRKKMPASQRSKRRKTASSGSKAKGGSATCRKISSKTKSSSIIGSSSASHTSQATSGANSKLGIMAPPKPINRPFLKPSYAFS
Chain of ATP-dependent DNA helicase Q1 (Homo sapiens) (P46063 whole entry, looked up): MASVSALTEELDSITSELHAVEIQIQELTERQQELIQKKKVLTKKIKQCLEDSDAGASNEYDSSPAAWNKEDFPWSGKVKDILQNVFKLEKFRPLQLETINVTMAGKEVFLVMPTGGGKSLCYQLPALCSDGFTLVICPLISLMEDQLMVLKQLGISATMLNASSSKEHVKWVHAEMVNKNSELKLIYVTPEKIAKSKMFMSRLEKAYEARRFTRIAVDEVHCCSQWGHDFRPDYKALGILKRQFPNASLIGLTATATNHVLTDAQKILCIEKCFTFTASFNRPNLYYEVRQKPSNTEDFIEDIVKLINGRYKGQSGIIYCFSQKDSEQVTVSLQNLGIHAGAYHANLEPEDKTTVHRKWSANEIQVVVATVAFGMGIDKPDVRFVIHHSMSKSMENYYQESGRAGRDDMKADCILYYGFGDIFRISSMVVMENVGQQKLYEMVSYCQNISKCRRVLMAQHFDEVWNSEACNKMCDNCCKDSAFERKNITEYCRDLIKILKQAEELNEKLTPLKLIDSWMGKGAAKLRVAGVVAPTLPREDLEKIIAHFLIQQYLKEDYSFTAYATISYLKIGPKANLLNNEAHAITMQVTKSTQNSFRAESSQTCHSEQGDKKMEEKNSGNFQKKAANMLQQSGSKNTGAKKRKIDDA

For the molecule `Cc1cc(C)cc(C(=O)OC2C[C@H]3CC[C@@H](C2)N3C)c1` (stereo partly drawn), in assay [1], the activity change, negative = inhibition was 3% (inactive). Moreover, the values for the max response in assay [1] (setting [18]) and in assay [1] (setting [19]) were -0.988% and 4.22%, respectively.
Consider `CN1C2CCC1CC(OC(c1ccccc1)c1ccc(Cl)cc1)C2` (stereo not drawn), for which the activity change, negative = inhibition in [1] is 0.923% (inactive). Also, the max response was -27.9% in [1] (setting [18]) and -25.4% in [1] (setting [19]). Further, the Potency result in assay [2], in assay [3], in [12] and in [13] was “inactive” throughout. Also, the Potency in assay [4] is 2.24 µM (active); in [5], 2.24 µM (active); in assay [6], 2.24 µM (active); in [7], 7.94 µM (active); in [8], 8.91 µM (active); in [9], 1.12 µM (active). Moreover, the Potency in assay [10] was 2.24 µM (active). Also, the result in assay [11] was inactive.
On to `C[N+]1(C)CCN(c2ccccc2)CC1`, for which the activity change, negative = inhibition in [1] was 1.07% (inactive). Also, the results for the max response in assay [1] (setting [18]) and in assay [1] (setting [19]) were -21.1% and -16.2%, respectively. The Potency entry in assay [2], in [3], in assay [14], in [4], in [5] and in assay [7] was “inactive” in each case. Besides, the Potency result in assay [8], in [10], in assay [12], in assay [15] and in assay [16] was “inactive” in each case. Besides, the molecule was called inactive in [11].
Turning to `C[N+]1(C)CCC(OC(=O)C(c2ccccc2)c2ccccc2)CC1`, the activity change, negative = inhibition in assay [1] is -1.55% (inactive) and -0.573% (inactive). Besides, the max response in assay [1] (setting [18]) is 3.78% and -17.3%; in assay [1] (setting [19]), 1.6% and -18%. Moreover, the Potency entry in assay [2], in [3], in assay [14] and in assay [12] was “inactive” each time. Besides, the Potency in assay [4] was 8.91 µM (active); in assay [5], 12.6 µM (active); in assay [6], 3.16 µM (active); in [7] it was 7.08 µM (active); in assay [9], 3.98 µM (active); in [10], 7.94 µM (active). The molecule was called inactive in assay [11].
Consider `CCCN(CCC)C1Cc2cc(OC)c(OC)cc2C1`, for which the activity change, negative = inhibition in assay [1] was -0.96% (inactive). Further, the max response in assay [1] (setting [18]) was -27.4%; in [1] (setting [19]), -31.4%. Moreover, the Potency entry in assay [2], in assay [3], in assay [14], in assay [4], in assay [6] and in assay [7] was “inactive” each time. In addition, the Potency result in assay [8], in assay [9], in [10], in assay [12], in assay [15] and in assay [16] was “inactive” in each case. For the same molecule, the outcome in assay [17] and in assay [11] was inactive.
Consider `NCCc1c[nH]c2ccc(C(N)=O)cc12`, for which the activity change, negative = inhibition in [1] is -0.884% (inactive). Also, the max response came out at 2.92% in [1] (setting [18]) and 1.87% in assay [1] (setting [19]). In addition, the Potency result in assay [2], in assay [3], in [4], in assay [5], in assay [6] and in [7] was “inactive” in each case. Moreover, the Potency result in assay [8], in [10], in [12], in [13], in assay [15] and in assay [16] was “inactive” throughout. Besides, the result in assay [17] and in assay [11] was inactive.
As for `CCCN(CCC)CCc1ccc(O)c(O)c1`, the activity change, negative = inhibition in assay [1] is -0.321% (inactive). Further, the max response was -7.51% in [1] (setting [18]) and -5.97% in [1] (setting [19]). The Potency entry in assay [2], in assay [3], in [14], in assay [12], in assay [13] and in [15] was “inactive” in each case. Besides, the Potency result in assay [16] is “inactive”. The Potency in [4] was 12.6 µM (active); in assay [5], 10 µM (active); in assay [7] it was 14.1 µM (active); in [9], 10 µM (active); in assay [10], 11.2 µM (active). Further, the call in assay [11] was inactive.
For `NNC(=O)c1ccc(O)cc1`, in assay [1], the activity change, negative = inhibition was 0.0246% (inactive). For the same molecule, the max response in [1] (setting [18]) was -17.6%; in [1] (setting [19]) it was -15.4%. The Potency result in [2], in assay [3], in assay [4], in [5], in assay [6] and in assay [7] was “inactive” in each case. Moreover, the Potency result in assay [8], in assay [9], in assay [10], in assay [12], in assay [15] and in [16] was “inactive” throughout. Also, in assay [11], the molecule was called inactive.
